The supplement of paper PMC11732987, “Enantioselective OTUD7B fragment discovery through chemoproteomics screening and high-throughput optimisation” (Communications Chemistry, 2025)

What was measured:
Assay in all cases: log2 ratio of Biotin-Ahx-Ub-VS probe labelling (fragment/DMSO); higher = less target engagement (more negative = stronger competition), active = hit call of the paper (q ≤ 0.05, log2 ratio ≤ -1)
Conditions in all cases: compound concentration: 200 uM; treatment time: 3 h
[1] = target: T1, ALG13 (UniProt Q9NP73)
T1 sequence (whole entry): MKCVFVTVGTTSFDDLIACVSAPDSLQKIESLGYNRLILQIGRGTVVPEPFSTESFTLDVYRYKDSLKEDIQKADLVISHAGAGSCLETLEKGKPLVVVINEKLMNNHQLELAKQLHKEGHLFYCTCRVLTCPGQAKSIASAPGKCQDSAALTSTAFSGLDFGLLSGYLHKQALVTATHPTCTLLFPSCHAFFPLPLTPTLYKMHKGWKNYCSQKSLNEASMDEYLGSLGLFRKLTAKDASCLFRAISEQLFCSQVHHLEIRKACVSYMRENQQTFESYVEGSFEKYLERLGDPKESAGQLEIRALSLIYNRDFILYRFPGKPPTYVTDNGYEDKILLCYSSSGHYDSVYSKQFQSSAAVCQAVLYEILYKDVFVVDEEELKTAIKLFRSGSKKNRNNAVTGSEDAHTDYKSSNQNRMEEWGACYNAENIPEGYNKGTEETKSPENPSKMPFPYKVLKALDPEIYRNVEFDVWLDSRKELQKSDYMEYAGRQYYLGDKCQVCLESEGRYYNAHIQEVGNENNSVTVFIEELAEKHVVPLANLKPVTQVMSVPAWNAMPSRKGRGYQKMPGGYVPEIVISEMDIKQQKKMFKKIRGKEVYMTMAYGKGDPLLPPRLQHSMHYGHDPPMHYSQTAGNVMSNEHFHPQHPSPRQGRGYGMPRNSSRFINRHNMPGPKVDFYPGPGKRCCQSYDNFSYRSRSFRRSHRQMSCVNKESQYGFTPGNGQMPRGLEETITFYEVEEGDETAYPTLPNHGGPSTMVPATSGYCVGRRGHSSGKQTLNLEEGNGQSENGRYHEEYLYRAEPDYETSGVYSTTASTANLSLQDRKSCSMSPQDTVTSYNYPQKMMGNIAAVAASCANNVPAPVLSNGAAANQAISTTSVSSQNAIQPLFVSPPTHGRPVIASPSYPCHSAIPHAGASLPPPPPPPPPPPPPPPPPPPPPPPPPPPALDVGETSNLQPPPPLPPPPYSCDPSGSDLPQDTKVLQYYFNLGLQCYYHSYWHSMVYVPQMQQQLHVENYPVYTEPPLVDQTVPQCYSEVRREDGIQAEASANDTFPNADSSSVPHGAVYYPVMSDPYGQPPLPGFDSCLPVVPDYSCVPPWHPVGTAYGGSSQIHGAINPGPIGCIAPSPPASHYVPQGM
Outline: (§1)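 Labelling with Biotin-Ahx-Ub-VS (0.5 µM final, 1 h) followed a 3 h triplicate treatment of HEK293T lysate (495 µg per sample, Tris/CHAPS/IGEPAL buffer with protease inhibitors) with fragment at 200 µM or vehicle. Labelled DUBs were NeutrAvidin-enriched, digested with LysC and trypsin, and run by diaPASEF LC-MS/MS. The values, average log2 fragment/vehicle ratios by unpaired t-test, come from global-median-normalised Spectronaut label-free quantities. Proteins with ≥2 unique peptides were used.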

[2] = target: ATXN3 (UniProt P54252)
Outline: as §1

[3] = target: T2, BAP1 (UniProt Q92560)
T2 sequence (whole entry): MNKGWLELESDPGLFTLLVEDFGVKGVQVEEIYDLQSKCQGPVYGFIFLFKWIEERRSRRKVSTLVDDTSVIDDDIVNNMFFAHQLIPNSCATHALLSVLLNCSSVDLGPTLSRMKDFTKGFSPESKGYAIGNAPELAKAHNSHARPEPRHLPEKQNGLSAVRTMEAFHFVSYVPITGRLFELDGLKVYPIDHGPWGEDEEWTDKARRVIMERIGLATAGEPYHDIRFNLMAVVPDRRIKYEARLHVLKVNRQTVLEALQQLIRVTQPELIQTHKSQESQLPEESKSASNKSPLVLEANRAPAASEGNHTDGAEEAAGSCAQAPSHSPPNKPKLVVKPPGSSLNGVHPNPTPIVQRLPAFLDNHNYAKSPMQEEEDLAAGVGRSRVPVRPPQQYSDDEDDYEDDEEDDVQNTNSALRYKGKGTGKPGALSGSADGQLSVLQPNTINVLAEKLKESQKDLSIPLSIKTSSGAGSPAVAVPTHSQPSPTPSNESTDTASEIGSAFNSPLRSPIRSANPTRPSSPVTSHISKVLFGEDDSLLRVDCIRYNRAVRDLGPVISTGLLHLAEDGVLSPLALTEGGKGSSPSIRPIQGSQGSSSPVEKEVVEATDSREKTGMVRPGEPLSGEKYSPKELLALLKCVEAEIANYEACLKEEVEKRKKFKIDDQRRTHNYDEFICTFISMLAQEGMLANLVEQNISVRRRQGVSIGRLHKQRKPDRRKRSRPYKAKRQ
Outline: as §1

[4] = target: EIF3F (UniProt O00303)
Outline: as §1

[5] = target: EIF3H (UniProt O15372)
Outline: as §1

[6] = target: T3, FAM105A (UniProt Q9NUU6)
T3 sequence (whole entry): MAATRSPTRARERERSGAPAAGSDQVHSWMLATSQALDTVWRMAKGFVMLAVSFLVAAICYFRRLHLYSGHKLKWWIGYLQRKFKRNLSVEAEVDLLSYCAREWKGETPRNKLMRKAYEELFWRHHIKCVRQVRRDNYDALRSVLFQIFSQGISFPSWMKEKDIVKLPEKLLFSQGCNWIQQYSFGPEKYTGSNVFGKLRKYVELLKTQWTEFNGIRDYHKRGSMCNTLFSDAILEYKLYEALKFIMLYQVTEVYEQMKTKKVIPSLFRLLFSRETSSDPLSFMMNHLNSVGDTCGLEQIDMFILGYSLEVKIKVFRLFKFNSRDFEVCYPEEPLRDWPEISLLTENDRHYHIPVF
Outline: as §1

[7] = target: OTUB1 (UniProt Q96FW1)
Outline: as §1

[8] = target: T4, OTUD4 (UniProt Q01804)
T4 sequence (whole entry): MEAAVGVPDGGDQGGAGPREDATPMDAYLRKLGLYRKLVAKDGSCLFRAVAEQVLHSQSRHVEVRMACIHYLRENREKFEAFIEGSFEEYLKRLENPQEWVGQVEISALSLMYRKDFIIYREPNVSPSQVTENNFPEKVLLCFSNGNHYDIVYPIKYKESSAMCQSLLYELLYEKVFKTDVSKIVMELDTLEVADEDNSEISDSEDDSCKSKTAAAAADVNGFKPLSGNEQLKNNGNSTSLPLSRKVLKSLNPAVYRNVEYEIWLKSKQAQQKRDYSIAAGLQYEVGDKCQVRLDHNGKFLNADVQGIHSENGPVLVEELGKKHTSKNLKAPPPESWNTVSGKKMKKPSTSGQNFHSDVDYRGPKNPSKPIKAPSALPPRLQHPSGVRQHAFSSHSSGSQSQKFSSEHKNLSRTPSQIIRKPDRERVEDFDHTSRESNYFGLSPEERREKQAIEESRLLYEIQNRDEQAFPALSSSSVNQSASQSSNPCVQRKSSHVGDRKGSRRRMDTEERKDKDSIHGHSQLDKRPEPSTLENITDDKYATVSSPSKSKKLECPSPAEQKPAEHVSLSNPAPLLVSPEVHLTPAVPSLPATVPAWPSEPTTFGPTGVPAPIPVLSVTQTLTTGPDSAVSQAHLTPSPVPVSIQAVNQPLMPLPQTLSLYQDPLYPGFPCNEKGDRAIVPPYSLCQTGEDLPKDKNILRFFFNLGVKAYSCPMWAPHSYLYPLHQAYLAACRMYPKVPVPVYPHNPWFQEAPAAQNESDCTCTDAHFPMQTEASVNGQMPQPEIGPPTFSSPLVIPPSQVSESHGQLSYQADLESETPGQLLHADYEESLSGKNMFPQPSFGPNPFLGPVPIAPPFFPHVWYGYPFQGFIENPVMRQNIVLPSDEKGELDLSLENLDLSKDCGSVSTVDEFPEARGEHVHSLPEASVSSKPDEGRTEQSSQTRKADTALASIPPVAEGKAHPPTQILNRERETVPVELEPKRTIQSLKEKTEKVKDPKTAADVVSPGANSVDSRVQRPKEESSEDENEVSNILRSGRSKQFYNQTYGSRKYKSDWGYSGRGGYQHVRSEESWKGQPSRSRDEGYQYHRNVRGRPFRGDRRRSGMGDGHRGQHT
Outline: as §1

[9] = target: T5, OTUD5 (UniProt Q96G74)
T5 sequence (whole entry): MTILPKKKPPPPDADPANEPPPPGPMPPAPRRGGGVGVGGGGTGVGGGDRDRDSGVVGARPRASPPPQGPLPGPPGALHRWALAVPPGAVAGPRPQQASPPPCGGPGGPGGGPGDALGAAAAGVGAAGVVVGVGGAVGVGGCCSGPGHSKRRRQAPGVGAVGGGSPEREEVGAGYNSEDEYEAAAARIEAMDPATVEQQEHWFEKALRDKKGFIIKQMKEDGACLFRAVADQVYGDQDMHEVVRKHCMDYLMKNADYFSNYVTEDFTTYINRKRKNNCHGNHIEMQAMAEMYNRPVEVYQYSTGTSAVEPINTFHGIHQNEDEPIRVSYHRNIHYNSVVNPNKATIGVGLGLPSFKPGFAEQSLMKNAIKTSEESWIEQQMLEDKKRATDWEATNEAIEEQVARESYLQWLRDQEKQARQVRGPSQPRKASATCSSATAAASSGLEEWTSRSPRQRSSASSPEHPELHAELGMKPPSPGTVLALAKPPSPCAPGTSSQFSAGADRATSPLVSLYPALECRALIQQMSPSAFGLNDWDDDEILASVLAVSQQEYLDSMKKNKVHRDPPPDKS
Outline: as §1

Measured: log2 ratio of Biotin-Ahx-Ub-VS probe labelling

OTUB1, sequence (Q96FW1 whole entry): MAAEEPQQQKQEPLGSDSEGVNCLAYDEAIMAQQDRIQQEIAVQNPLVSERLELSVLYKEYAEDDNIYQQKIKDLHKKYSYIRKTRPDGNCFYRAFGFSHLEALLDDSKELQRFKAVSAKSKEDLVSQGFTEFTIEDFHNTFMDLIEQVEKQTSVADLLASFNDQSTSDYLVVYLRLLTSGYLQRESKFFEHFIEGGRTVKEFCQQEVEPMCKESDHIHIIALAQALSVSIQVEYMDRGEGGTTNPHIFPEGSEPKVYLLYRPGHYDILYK
ATXN3, sequence (P54252 whole entry): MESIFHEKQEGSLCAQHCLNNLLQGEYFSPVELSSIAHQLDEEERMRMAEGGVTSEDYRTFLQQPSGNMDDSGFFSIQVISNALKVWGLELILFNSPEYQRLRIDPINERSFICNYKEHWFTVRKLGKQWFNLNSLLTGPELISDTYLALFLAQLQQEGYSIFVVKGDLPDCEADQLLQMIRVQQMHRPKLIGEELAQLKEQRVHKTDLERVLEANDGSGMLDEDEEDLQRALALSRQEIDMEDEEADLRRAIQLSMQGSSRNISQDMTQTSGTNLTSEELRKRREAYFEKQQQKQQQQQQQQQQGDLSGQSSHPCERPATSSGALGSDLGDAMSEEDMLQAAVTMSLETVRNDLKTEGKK
EIF3F, sequence (O00303 whole entry): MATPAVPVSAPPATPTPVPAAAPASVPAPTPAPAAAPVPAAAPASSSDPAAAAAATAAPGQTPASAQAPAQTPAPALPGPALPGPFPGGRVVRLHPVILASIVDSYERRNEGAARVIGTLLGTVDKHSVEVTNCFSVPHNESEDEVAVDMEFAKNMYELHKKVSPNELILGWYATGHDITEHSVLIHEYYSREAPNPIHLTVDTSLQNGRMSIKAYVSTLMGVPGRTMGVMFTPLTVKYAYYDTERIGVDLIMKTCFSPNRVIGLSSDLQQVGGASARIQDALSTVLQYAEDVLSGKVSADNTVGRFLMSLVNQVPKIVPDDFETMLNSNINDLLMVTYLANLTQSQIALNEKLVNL
EIF3H, sequence (O15372 whole entry): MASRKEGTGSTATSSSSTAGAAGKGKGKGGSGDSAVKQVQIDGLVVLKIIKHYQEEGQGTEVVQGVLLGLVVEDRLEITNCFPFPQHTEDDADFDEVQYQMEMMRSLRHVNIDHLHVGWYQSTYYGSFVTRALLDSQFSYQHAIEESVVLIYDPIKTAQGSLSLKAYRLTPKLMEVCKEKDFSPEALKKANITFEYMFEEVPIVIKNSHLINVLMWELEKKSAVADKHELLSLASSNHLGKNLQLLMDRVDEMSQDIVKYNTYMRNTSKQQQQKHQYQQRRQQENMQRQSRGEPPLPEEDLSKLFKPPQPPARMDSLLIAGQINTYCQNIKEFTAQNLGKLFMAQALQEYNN

O=C(CCl)Nc1ccc2c(c1)OC(F)(F)O2
inactive: [1] 0.0874 | [2] -0.411 | [4] -0.0462 | [5] 0.0852 | [6] -0.278 | [7] 0.13 | [8] -0.422 | [9] -0.515
active: [3] -1.92
